From PubChem BioAssay AID463173 (ICCB-Longwood Screening Facility, Harvard Medical School, 2010)
The whole screen tested about 52,000 compounds, of which about 1,700 (3.3%) were called active. This excerpt belongs to a sample that is enriched for actives. A number with no mark means an inactive call. Cut-off read from the data, not from the text of the source: active = survival mostly below about 52% (no sharp cut-off); inactive = mostly above about 56%.

system: Wild type; assay: growth inhibition of S. aureus wild type versus tarO mutant, primary screen, teichoic acid synthesis inhibitors, RN4220, OD600 (AID 463173); conditions: S. aureus RN4220 wild type/DeltatarO growth, OD600, 18 h, hits give low values, screened at 18.75 µg/mL (by protocol)

SMILES | survival
Cc1cccc(Cn2c(-c3ccccc3)nc3ccccc32)c1 | 26% (active)
COc1ccc(-c2nc(SCC(=O)NC(C)CCc3ccccc3)n[nH]2)cc1 (stereo unspecified) | -1% (active)
CCc1nc(SCC(=O)O)c(C#N)cc1C | 96%
O=C(CSc1n[nH]c(-c2ccccc2Cl)n1)NCCc1ccccc1 | 72%
CC(=O)c1[nH]c(C)c(C(=O)NCCc2ccc(C)cc2)c1C | 88%
COC(=O)/C=C1/C(=O)N(C(C)=O)c2ccccc21 | 108%
CC(=O)Nc1ccc(C(=O)Nc2ccc3c(c2)N(C2CCCC2)C(=O)c2ccccc2S3)cc1 | -6% (active)
O=C(c1cccc(F)c1)N1CCC(c2c[nH]c3ccccc23)(c2c[nH]c3ccccc23)CC1 | 63%
Cc1nc2ccn(Cc3ccco3)c(=O)c2cc1C(=O)NCc1ccc(Cl)cc1 | 60%
COCCNC(=O)CN1C(=O)CCn2nc(-c3cn(C)c4ccccc34)cc21 | 64%
COc1ccc(CCNC(=O)CN(c2cc(C(F)(F)F)ccc2Cl)S(C)(=O)=O)cc1 | 68%
Cc1ccc(S(=O)(=O)N2Cc3ccccc3CC2C(=O)N(C)C)cc1 (stereo unspecified) | 102%
COc1ccc2cc(CNc3ccc(C)cc3)c(=O)n(CC(=O)Nc3ccc(C)cc3Cl)c2c1 | 74%
O=C(CCC1N=C2c3ccccc3N=C(SCC(=O)Nc3ccccc3F)N2C1=O)NCc1ccccc1 (stereo unspecified) | 76%
COc1ccc(OC)c(S(=O)(=O)NCCc2csc3nc(-c4ccccc4)nn23)c1 | -3% (active)
CC(=O)c1cccc(NC(=O)c2ccc3c(c2)CCN3S(=O)(=O)c2ccccc2)c1 | 71%
CCOC(=O)CSc1nc2ccccc2c(=O)n1CCc1ccc(OC)c(OC)c1 | 124%
CC(=O)C1=C(c2cccc([N+](=O)[O-])c2)N(C(C)=O)n2c(nnc2-c2ccc(C)cc2)S1 | 85%
CCN(CC)c1cc2c(cc1F)c(=O)c(S(=O)(=O)c1cccc(C)c1)cn2C | 112%
COc1ccc(C(=O)/C=C/c2cn(CC(O)CN3CCc4ccccc43)c3ccccc23)cc1OC (stereo unspecified) | 87%
CCCN1C2CCCC1CC(NC(=O)c1ccc(F)cc1)C2 (stereo unspecified) | 108%
COc1cc(OC)cc(-c2nc(-c3ccc4c(c3)[nH]c(=O)n4C)no2)c1 | 73%
CCCc1noc(-c2ccc(NCc3ccccc3OC)c([N+](=O)[O-])c2)n1 | 79%
Oc1ccccc1-c1nc(/C=C/c2ccccc2Cl)nn1-c1ccccc1 | 2% (active)

SMILES | survival
COc1ccc(-c2[nH]c(-c3ccc(O)cc3)nc2-c2ccccc2)cc1 | 0% (active)
Cc1ccc(-c2nc(Cn3c(=O)cc(-c4ccccc4)c4c(C)nn(C)c43)c(C)o2)cc1 | 120%
Cc1cc(C)cc(NC(=O)CCCc2nnc3n(CC(C)C)c(=O)c4sccc4n23)c1 | 97%
CCOC(=O)CSc1nnc(-c2ccc(OC)cc2)o1 | 72%
COC(=O)c1ccccc1NC(=O)C1=C(C)C(=O)OC12CCCCCC2 | 91%
Cc1ccc(Cn2c(CCNC(=O)C(C)C)nc3ccccc32)cc1 | 81%
COc1ccc(CNCCC(c2ccc(C)cc2)c2ccco2)cc1 (stereo unspecified) | 72%
CSc1ccccc1NC(=O)C1=CC(c2ccc3c(c2)OCO3)=NS(=O)(=O)N1C | 87%
O=C(c1ccco1)n1nc(-c2ccc(Cl)cc2)nc1NCc1ccccc1 | 74%
Cc1ccc(C2Nc3ccccc3-n3c(-c4ccccc4)c4c(=O)n(C)c(=O)n(C)c4c32)cc1 (stereo unspecified) | -8% (active)
O=S(=O)(c1ccc(Cl)cc1)c1nc(-c2ccco2)oc1SCc1ccc(F)cc1 | 73%
O=C(c1cc2ccc3cccnc3c2[nH]1)N1CCN(c2ccccc2)CC1 | 59%
O=C(c1noc2c1CCCCC2)N1CCN(c2cccc(C(F)(F)F)c2)CC1 | -3% (active)
CCCC(=O)Nc1ccc(NC(=O)c2sc3ccccc3c2Cl)cc1 | 128%
CCOC(=O)c1ccccc1NC(=O)NCc1cccn1Cc1ccc(F)cc1 | 84%
COC(=O)c1cc2oc3ccccc3c2n1Cc1ccccc1Cl | 60%
CC1=C(C(=O)Nc2cccc(C(F)(F)F)c2)C2(CCN(C(C)C)CC2)OC1=O | 91%
COCCn1c(CCC(=O)Nc2ccc(OC)c(OC)c2)nc2cccnc21 | 90%
CCC(C)NC(=O)CSc1nc2n[nH]c(C)c2c(=N)n1-c1cc(Cl)ccc1C (stereo unspecified) | 72%
CCOc1ccccc1CNC(=O)Cn1nc(N2CCN(c3ccccc3)CC2)ccc1=O | 82%
CCc1ccc(C(=O)c2cn(CC(=O)Nc3cccc(OC)c3)c3ccc(OC)cc3c2=O)cc1 | 77%
Cc1cc(OCC(=O)NCC2(N3CCN(C)CC3)CCCCC2)cc(C)c1Cl | 80%
COC(=O)c1c(NC(=O)CCCOc2ccccc2)sc2c1CCC(C)C2 (stereo unspecified) | 20%
CCOc1ccc(S(=O)(=O)n2nc(C)c(S(=O)(=O)N3CCCCC3)c2C)cc1 | 67%

SMILES | survival
O=C(NCC(c1cccnc1)N1CCc2ccccc2C1)C(=O)Nc1cccc(Cl)c1 (stereo unspecified) | 47%
CCOc1ccc(NC(=O)C2CCCN(c3ccc(Sc4ccc(C)cc4)nn3)C2)cc1 (stereo unspecified) | 16% (active)
Cc1cc(C)nc(SC2=CS(=O)(=O)c3ccccc32)n1 | 99%
Cc1ccccc1NC(=O)c1ccccc1NC(=O)c1ccccc1F | 89%
O=C(NCCc1ccccc1)c1ccc2nc(CCc3ccccc3)oc2c1 | 0% (active)
COc1ccc(N2CCN(CC(O)COc3ccc(C)cc3C)CC2)cc1 (stereo unspecified) | 87%
Cc1ccc(NC(=O)N2CC3CCCN3c3ccccc32)c(C)c1 (stereo unspecified) | 117%
Cc1cc(C)cc(NC(c2cccc(Cl)c2)c2nnc(-c3ccccc3)o2)c1 (stereo unspecified) | 91%
Clc1ccc(CNc2ccccn2)cc1 | 98%
COc1cc2c(cc1OC)n(CC(=O)c1cc(C)ccc1C)c(=O)n1nc(CCn3nc(C)cc3C)nc21 | 71%
CCN(C(=O)c1sc2cc(OC)ccc2c1Cl)c1ccccc1 | -9% (active)
CC(C)OCCCNC(=O)Cn1ccc2cc(S(=O)(=O)N3CCCCCC3)ccc21 | 124%
Cc1ccc(NC(=O)/C=C/c2ccccc2Cl)cc1Cl | 97%
CCC1=Nc2cc(C(=O)N3CCC(C)CC3)ccc2Sc2ccc(C)cc21 | -1% (active)
COc1cc2c(cc1OC)n(CC(=O)c1ccc(C)cc1C)c(=O)n1nc(CCn3nc(C)cc3C)nc21 | 74%
Cc1ccc(C)c(CS(=O)(=O)c2cn(CC(=O)N(C(C)C)C(C)C)c3ccccc23)c1 | 77%
O=C(Nc1cc(F)ccc1F)c1ccc(CN2CC(=O)N3CCCCC3C2=O)cc1 (stereo unspecified) | 76%
COCCNC(=O)CSc1nc(-c2ccc(C)cc2)nc2c1c(=O)n(C)c(=O)n2C | 77%
Cc1oc(-c2ccccc2)nc1CNC(=O)NC1CCCCC1 | 72%
O=C(CN1C(=O)c2ccccc2Sc2ncccc21)Nc1cccc(C(F)(F)F)c1 | 85%
CCOc1ccc(-n2c(-c3ccc(Br)cc3)cc3c2CC(C)(C)CC3=O)cc1 | 8% (active)
COc1ccccc1Nc1nc2ccc(Cl)cc2nc1-n1nc(C)cc1C | 138%
CCOc1cc(CNc2ccc(O)cc2)ccc1OCc1ccc(Cl)cc1 | 10% (active)
COC(=O)c1cccc(S(=O)(=O)N2CCC(NC(=O)Nc3cccc(F)c3)CC2)c1 | 110%

SMILES | survival
CN(C)c1ccc(NC(=O)CSc2nc3ccsc3c(=O)n2CCCCCC(=O)O)cc1 | 70%
CCOc1cc(C2CC(=O)Nc3cc4c(cc32)OCCO4)ccc1O (stereo unspecified) | 78%
CCOc1ccccc1CNC(=O)CCc1c(C)nn(-c2ccc(N3CCCC3)nn2)c1C | 71%
COc1ccc(CCNc2nc3ccccc3c3nc(-c4cccc(C)c4)nn23)cc1OC | 24%
Cc1nc2c(C(=O)N(C)Cc3ccccc3)c[nH]n2c(=O)c1Cc1ccc(Cl)cc1 | 94%
Cn1c(CNc2cccc(C(F)(F)F)c2)n[nH]c1=S | 111%
CCCc1ccc(OCc2ccc(C(=O)Nc3ccccc3C(=O)OC)o2)cc1 | 3% (active)
CC(C)n1c(N2CCN(Cc3ccc(Cl)cc3)CC2)nc2ccccc21 | 128%
CCN(c1ccccc1)S(C)(=O)=O | 101%
CCC(Sc1nc(-c2ccccc2F)nc2c1Cc1c(CO)cnc(C)c1O2)C(=O)Nc1cc(C)ccc1C (stereo unspecified) | 87%
COc1ccc(N2CCN(C(c3ccccc3)c3nnc(-c4ccccc4Cl)o3)CC2)cc1 (stereo unspecified) | 22%
O=C(CSc1nc2ncccc2o1)Nc1cccc(C(F)(F)F)c1 | -3% (active)
COC(=O)c1scc(-c2ccc(C)cc2)c1S(=O)(=O)N1CCN(c2ccc(OC)cc2)CC1 | 75%
Cc1cccc(Cc2c(C)nc3nc(SCc4ccccc4C)nn3c2C)c1 | 87%
CCOC(=O)c1cnc2c(C)c(Cl)ccc2c1NCCc1ccccc1 | -3% (active)
Cc1ccc(-n2nc(C)c3nc(CCC(=O)Nc4cccc(F)c4)c(=O)n(C)c32)cc1 | -6% (active)
COc1ccccc1N1CCN(C(=O)c2cc(S(=O)(=O)N3CCC(C)CC3)cn2C)CC1 | 0% (active)
CNC(=O)C1CCC(Cn2c(=O)c3sccc3n(CC(=O)N3CCCC3)c2=O)CC1 (stereo unspecified) | 77%
O=C(Nc1c(C(=O)N2CCN(c3ccc(F)cc3)CC2)oc2ccccc12)c1ccco1 | 88%
Cc1oc2ncnc(N3CCOCC3)c2c1C(=O)NCc1ccc(Cl)cc1 | 73%
CCCn1c2ccccc2c2cnn(CC(=O)NCC3CCN(Cc4ccccc4C)CC3)c(=O)c21 | 14% (active)
Cn1cnc2c(=O)oc3ccc(S(=O)(=O)N4CCN(c5cccc(Cl)c5)CC4)cc3c21 | -6% (active)
CCOc1ccc(C(=O)Nc2ccc(C(=O)OCc3cc(=O)n4c(C)csc4n3)cc2)cc1 | 85%
CCc1c(C)nc2nncn2c1Nc1ccc(C)c(F)c1 | 83%
